Compound activity as filed in PubChem.
This is a sample that favours compounds with a hit; in the whole collection about 2.2% have one here.
KLF5 inh = kruppel-like factor 5 inhibition. AID 1700. actives 0.23% (n = 290,000). inhibition, % at 5 µM. DLD-1 KLF5 promoter-luciferase reporter, luminescence;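 active = inhibition above a per-plate limit of that plate's mean compound inhibition plus 3 SD, cut at about 60% in these data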;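 also: higher means less KLF5 promoter-driven luciferase light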
Ba/F3 V617F tox = loss of viability in JAK2V617F-driven Ba/F3 cells | actives 1.1% (n = 220,000) | inhibition, % at 5.6 µM | AID 1446 | Ba/F3 EpoR-JAK2V617F viability, ATP luminescence;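 active = inhibition above the campaign mean plus 3 SD over all tested compounds, cut at about 24% in these data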;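 also: cytokine-independent growth of Ba/F3 cells driven by EpoR plus mutant JAK2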
aSyn 5UTR inh = 5' untranslated region of α-synuclein, MLPCN primary screen. alpha-synuclein 5'UTR reporter, inhibitor activity. actives 0.82% (n = 300,000). AID 1813. inhibition, % (tested at 7.5 µM); in the data active = inhibition above about 60%; inconclusive = no clear call, values can overlap the other calls;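 also: H4 neuroglioblastoma cells stably carrying SNCA 5'UTR luciferase fusion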
BaF3 tox = parental Ba/F3 viability inhibition as JAK2V617F counter-screen; CellTiter-Glo ATP luminescence; inhibition, % at 5.6 µM; actives 1.1% (n = 220,000);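 active = inhibition above a per-campaign cutoff, the mean inhibition of all tested compounds plus 3 SD, cut at about 27% in these data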
APP transl inh = APP translation inhibition. SH-SY5Y APP 5'UTR-luciferase reporter, luminescence. inhibition, % at 2 µM. actives 0.82% (n = 190,000);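 active = inhibition above a set limit, derived from the sample mean plus 3 SD, cut at about 45% in these data; inconclusive = one replicate passes the limit while the other fails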
IEC-6 tox = kills IEC-6 intestinal cells in KLF5 counter-screen; IEC-6 cytotoxicity, luminescence viability; inhibition, % at 5 µM; actives 0.78% (n = 290,000); in the data active = inhibition above about 22%
A number is an active result; 0 = inactive; ? = inconclusive; - = no result given.

SMILES	KLF5 inh	Ba/F3 V617F tox	aSyn 5UTR inh	BaF3 tox	APP transl inh	IEC-6 tox
Cc1cccc(NC(=S)NC(NC(=O)c2ccco2)C(Cl)(Cl)Cl)c1 (centres undefined)	0	0	0	0	58	0
Cc1ccc(NC(=O)CN(C)C(=O)Cn2ncc(Cl)c(Cl)c2=O)cc1	0	0	82	0	96	0
Cc1ccc(S(=O)(=O)c2nc(S(C)(=O)=O)sc2N2CCC(C)CC2)cc1	0	-	0	-	-	0
O=C1CN(C(=O)COC(=O)c2oc3ccccc3c2COc2ccccc2)c2ccccc2N1	0	0	0	0	45	0
COc1ccc(COc2cc(-c3cccc(OC)c3)nc3ccc(NC(=O)C(C)C)cc23)cc1	0	61	0	70	0	0
O=C(N/N=C/c1c[nH]c2ccccc12)c1cc(-c2ccc(-c3ccccc3)cc2)n[nH]1	0	0	0	0	0	0
Cc1c(NC(=O)Nc2cccs2)cccc1[N+](=O)[O-]	0	0	0	29	0	0
CC(C)C(=O)N1CCN(c2ccc(NC(=O)c3ccc(Br)o3)cc2)CC1	0	0	0	0	0	0
O=C(CSc1ccccc1)Nc1ccc2c(c1)OCCO2	0	-	0	-	-	0
Cc1ccc(CCNC(=O)C2CCC(=O)N2Cc2ccc(F)cc2)cc1 (centres undefined)	0	-	0	-	-	0
Oc1ccc(C(=S)N2CCN(c3cccc(Cl)c3)CC2)cc1	0	0	0	0	0	0
S=C(Nc1cccnc1)Nc1cccc2cnccc12	0	0	66	0	0	0
Cc1ccc(NC(=O)CN2CCN(C)CC2)cc1S(=O)(=O)N1CCOCC1	-	-	0	-	-	-
CC[n+]1ccc(C)c2cc(SC(F)(F)F)ccc21	0	0	0	35	0	0
COc1ccc(NC(=O)c2ccc3c(=O)n(-c4ccc(OC)cc4OC)c(=S)[nH]c3c2)cc1	0	0	0	0	0	0
O=C(CN1CCN(c2ncccn2)CC1)N1CCCc2c1c(=O)oc1ccc(O)cc21	0	0	-	0	72	0
COc1ccc(-n2c(-c3ccc(Br)cc3)nc(=S)c3c2CCCC3)cc1	0	0	0	0	0	0
COc1cc(C(C[N+](=O)[O-])c2c(N)n(C)c(=O)n(C)c2=O)ccc1O (centres undefined)	0	0	0	0	0	0
O=C(c1ccc(Br)cc1)N(Cc1ccco1)C1CCS(=O)(=O)C1 (centres undefined)	0	-	0	-	-	0
CCc1nnc(NC(=O)CCC(=O)NC2CCCCCCC2)s1	0	-	0	-	-	0
Cc1cc(C)c2c(=O)[nH]c(SCC(=O)N3CCCCC3)nc2n1	0	37	0	37	0	0
COc1ccc2nc(SCC(=O)N3CCN(c4ccccc4F)CC3)c(C#N)cc2c1	0	0	-	0	0	0
Cc1nc(N)nc(N)c1CCCc1ccc(Cl)c(Cl)c1	-	-	92	-	-	-
CCOC(=O)c1c(C)[nH]c(C(=O)OCC(=O)N(C)CC(=O)Nc2ccccc2Cl)c1C	-	-	0	-	-	-
CN=c1scc(-c2ccccc2F)n1/N=C(\C)c1cccnc1	0	0	0	38	0	0
SMILES	KLF5 inh	Ba/F3 V617F tox	aSyn 5UTR inh	BaF3 tox	APP transl inh	IEC-6 tox
O=C(Nc1ccc2oc(=O)ccc2c1)c1ccc(-c2cccc([N+](=O)[O-])c2)o1	0	0	91.5	0	-	0
O=C1CN(C(=O)Cn2ncc(Cl)c(Cl)c2=O)c2ccccc2N1	0	0	0	0	90	0
COc1cc(-n2c(C)nc3cc(C(=O)N4CCOCC4)ccc32)cc(OC)c1OC	0	0	0	91	0	0
CCN(C(=O)COC(=O)c1cc(-c2ccc3cc(OC)ccc3c2)nc2ccccc12)C1CCS(=O)(=O)C1 (centres undefined)	0	0	67	0	0	0
O=C(Cn1ncc(Cl)c(Cl)c1=O)NCC1CCCCC1	0	0	-	0	97	0
COc1ccc(N2C(=O)C(Cl)=C(Oc3cccc(OC)c3)C2=O)cc1	0	0	0	0	49	0
Cc1cccc([C@@H]2[C@@H]3C(=O)N(Cc4ccccc4)C(=O)[C@@H]3[C@]3(Cc4ccccc4)C(=O)N(c4ccc(C(F)(F)F)cc4)C(=O)N23)c1	-	-	0	-	-	-
Cc1c(NC(=S)/C=C2\N(C)c3ccccc3C2(C)C)c(=O)n(-c2ccccc2)n1C	0	0	0	50	0	0
CCCc1c(CC)c(=N)c2ccccc2n1C	0	71	0	65	0	0
Cc1cc(C)cc(NC(=O)/C=C/c2ccc([N+](=O)[O-])s2)c1	0	0	0	50	53	0
S=C1SCN(Cc2cccnc2)CN1Cc1cccnc1	0	86	0	51	-	0
Cc1ccccc1NC(=O)/C=C/c1ccc([N+](=O)[O-])s1	0	80	0	55	90	0
COc1cc(/C=N/NC(=O)C(=O)/C=C2\NC3(CCCC3)Cc3ccccc32)ccc1O	0	0	0	0	0	0
CS(=O)(=O)c1nc(S(=O)(=O)c2ccc(Cl)cc2)c(NCCCn2ccnc2)s1	0	-	0	-	-	0
O=C(CCn1c(=S)oc2ccccc21)NC1CCCCCC1	0	0	0	0	-	0
O=C(NCc1ccc(F)cc1)C(=O)NCC1OCCCN1S(=O)(=O)c1cccs1 (centres undefined)	0	-	0	-	-	0
O=C(COc1ccccc1[N+](=O)[O-])N(Cc1cccc(Br)c1)C1CCS(=O)(=O)C1 (centres undefined)	0	-	0	-	-	0
O=C(c1cccc(Br)c1)N1CCN(C(=O)N2CCOCC2)CC1	0	0	0	0	63	0
Cc1cc(C(N)=O)c2ccccc2n1	0	0	0	0	0	0
Nc1cc(=O)[nH]c(=O)n1CCc1ccccc1	0	-	0	-	-	0
N#CC1CC(c2ccccc2)=NN1c1ccccc1[N+](=O)[O-] (centres undefined)	0	0	0	0	0	0
CC1=NNC(=O)/C1=C\c1cn(-c2ccccc2)nc1-c1ccc(Cl)cc1	0	0	98	0	0	0
N#Cc1ccccc1COc1ccc(/C=C/C(=O)O)cc1	0	0	71	0	60	0
COc1ccc(NC(=S)NN(C)C(=S)Nc2ccc(OC)cc2)cc1	0	0	0	0	93	0
CCC(=O)Nc1nc2ccccc2n1CCN1CCOCC1	0	0	0	0	0	0
SMILES	KLF5 inh	Ba/F3 V617F tox	aSyn 5UTR inh	BaF3 tox	APP transl inh	IEC-6 tox
Cc1ccc(OCC(=O)Nc2cccnc2Cl)cc1C	0	-	0	-	-	0
Cc1ccc(C)c(NC(=O)CC2Oc3ccccc3NC2=O)c1 (centres undefined)	0	-	0	-	-	0
CSc1ncc(Cl)c(C(=O)Nc2ccc(C)c(C)c2)n1	0	-	0	-	-	0
c1ccc(CC2CCN(c3ncnc4sccc34)CC2)cc1	0	37	0	44	0	0
Cc1sc2cc3c(c(C(=O)c4ccccc4)[n+]2c1C)-c1cccc2cccc-3c12	0	100	0	88	0	0
CCOc1ccc(C(=O)Nc2nnc(SCC(=O)NCC3CCCO3)s2)cc1 (centres undefined)	0	-	76	-	-	0
Clc1ccc(CSc2nnc(-c3ccc4c(c3)OCO4)o2)cc1	0	0	0	0	0	0
O=C(N/N=C/c1ccco1)C1CC1c1ccccc1 (centres undefined)	0	0	0	0	0	0
Cc1cccc(-n2ncc3c2CCCC3NC(=O)c2ccc[n+]([O-])c2)c1C (centres undefined)	0	-	0	-	-	0
Cc1c(/C=N/Nc2nc3ccccc3[nH]2)c2ccccc2n1C	0	0	0	0	-	0
C=CC[n+]1ccn(-c2nc3ccccc3nc2[N-]S(=O)(=O)c2cccs2)c1	0	92	0	86	-	0
CCCCN(CCCC)C(=S)N/N=C/c1c(C)[nH]n(-c2ccccc2)c1=O	0	0	93	0	0	0
